Test results from PubChem BioAssay (NCI).
The panel holds about 83,000 compounds, 20% with a hit somewhere; the sample as a whole holds those more often.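 Cells were grown in 96-well plates and exposed to the test compound at a single concentration for 48 hours; results are reported as percent growth, with values below 10 considered active.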 Calls of active or inactive are those of the source.

Tested on: MDA-MB-468 breast
Assay: NCI-60 one-dose screen, 48 h (100 = growth as untreated, 0 = no growth, -100 = all killed)
Conditions: 10 µM unless noted

| Structure (SMILES) | growth |
| --- | --- |
| CCN(CC)c1ccc(/C=C\C(=O)c2ccc(NC(C)=O)cc2)cc1 | 10.7% (inactive) |
| O=C(CCCNC(=O)c1nc(-c2ccccc2)n(-c2ccccc2)n1)NO | 98.8% (inactive) |
| Nc1nc2c(c(=O)[nH]1)C1(C(=O)Nc3ccccc31)c1c(nc(N)[nH]c1=O)N2 | 101% (inactive) |
| C#C[C@]1(O)CC[C@H]2[C@@H]3CC=C4c5nc(Nc6ccc(OC)cc6OC)sc5CC[C@]4(C)[C@H]3CC[C@@]21C | -6.78% (active) |
| CCC1=C[C@@H]2C[C@]3(C(=O)OC)c4[nH]c5ccccc5c4CC[N@+](CC(=O)Nc4cc5c(cc4OC)N(C)[C@H]4[C@@](O)(C(=O)OC)[C@H](OC(C)=O)[C@]6(CC)C=CCN7CC[C@]54[C@@H]76)(C2)[C@H]13 | 111% (inactive) |
| CC(C)OC(=O)c1ccc2[nH]c(O)c(C(=Nc3ccc(N(C)C(=O)CN4CCN(C)CC4)cc3)c3ccccc3)c2c1 | -91% (active) |
| COc1c(Cl)cc(Cl)cc1Cl | 110% (inactive) |
| CCCS(=O)(=O)Nc1ccc(F)c(C(=O)c2c[nH]c3ncc(-c4ccc(OCCCC5CCCCN5)nc4)cc23)c1F (configuration not stated) | 69.6% (inactive) |
| CC1(C)CC[C@]2(C(=O)N3CCCN(CC#N)CC3)CC[C@]3(C)C(=CC[C@@H]4[C@@]5(C)CC[C@H](O)C(C)(C)[C@@H]5CC[C@]43C)[C@H]2C1 | 41.2% (inactive) |
| Cc1nn(C)c2ncnc(N/N=C/c3cccc(O)c3O)c12 | -11% (active) |
| Brc1ccc2c(c1)CN(C1CCCCC1)CO2 | 110% (inactive) |
| Cc1ccc(S(=O)(=O)OCCN(CCOS(=O)(=O)c2ccc(C)cc2)c2c[nH]c(=O)[nH]c2=O)cc1 | 98.5% (inactive) |
